Results filed as inconclusive are left out. The source made the active and inactive calls. The call rests on the fitted dose curve.
Experiments:
[1] = target: Acetylcholinesterase (Homo sapiens) (UniProt P22303); test: Acetylcholinesterase (AChE) small molecule antagonists: colormetric cell-based qHTS assay (AID 1347395); further: nearly all actives have a fitted effect of over 30% in size
How it was run: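 In this cell-based qHTS, attached SH-SY5Y cells were treated with test chemicals for 30 min, after which acetylthiocholine hydrolysis was followed by DTNB colour development over 90 min at 37 C.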

[2] = target: Acetylcholinesterase (Homo sapiens) (UniProt P22303); test: Acetylcholinesterase (AChE) small molecule antagonists: enzyme-based qHTS assay (AID 1347397); details: Potency: AChE enzyme activity inhibition; outcome: AChE enzyme activity inhibition; further: nearly all actives have a fitted effect of over 55% in size
How it was run: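 Colorimetric DTNB readout of acetylthiocholine hydrolysis, 10 min at room temperature, after 30 min room-temperature exposure of 50 mU/mL recombinant human enzyme to compound; DMSO vehicle control.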

[3] = target: Acetylcholinesterase (Homo sapiens) (UniProt P22303); test: Acetylcholinesterase (AChE) small molecule antagonists: fluorescence cell-based qHTS assay (AID 1347398); details: Potency: AChE activity; outcome: AChE activity; further: nearly all actives have a fitted effect of over 50% in size
How it was run: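 Cellular AChE activity read as thiocholine from acetylthiocholine hydrolysis, detected by Thiolite Green fluorescence at 490/520 nm after 40 min at room temperature. Compounds were pre-incubated 30 min at 37 C on adherent SH-SY5Y cells.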

[4] = target: Acetylcholinesterase (Homo sapiens) (UniProt P22303); test: Acetylcholinesterase (AChE) small molecule antagonists: enzyme-based qHTS assay with human liver microsomes (AID 1347399); details: Potency: qHTS inhibition; outcome: qHTS inhibition; further: nearly all actives have a fitted effect of over 60% in size
How it was run: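 Recombinant human AChE (50 mU/mL in the enzyme mix) and human liver microsomes (0.25 mg/mL final) were preincubated with compound and NADPH (0.25 mg/mL final) for 30 min at 37 C. Acetylthiocholine/DTNB was then added; thiocholine was read colorimetrically after 10 min at room temperature.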
On the % scale 0 is the no-effect control and ±100 the full control effect.

Chain of Acetylcholinesterase (Homo sapiens) (P22303 whole entry, looked up): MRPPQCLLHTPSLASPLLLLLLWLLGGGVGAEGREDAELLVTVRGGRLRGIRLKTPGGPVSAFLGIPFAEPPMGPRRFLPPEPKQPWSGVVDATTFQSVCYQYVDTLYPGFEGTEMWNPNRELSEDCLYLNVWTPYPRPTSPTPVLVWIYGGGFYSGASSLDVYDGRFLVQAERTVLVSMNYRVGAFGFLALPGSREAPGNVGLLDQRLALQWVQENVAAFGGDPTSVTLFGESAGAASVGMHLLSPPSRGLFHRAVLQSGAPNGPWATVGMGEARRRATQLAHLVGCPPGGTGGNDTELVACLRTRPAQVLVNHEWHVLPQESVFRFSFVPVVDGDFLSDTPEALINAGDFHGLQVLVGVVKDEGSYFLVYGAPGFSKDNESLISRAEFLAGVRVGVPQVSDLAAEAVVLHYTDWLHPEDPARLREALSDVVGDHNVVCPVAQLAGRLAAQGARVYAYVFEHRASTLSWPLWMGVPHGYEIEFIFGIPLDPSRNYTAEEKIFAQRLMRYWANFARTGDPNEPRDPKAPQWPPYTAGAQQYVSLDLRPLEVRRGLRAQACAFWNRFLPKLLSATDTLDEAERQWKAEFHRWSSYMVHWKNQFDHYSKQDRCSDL

CC(C)(N=C=O)c1cccc(C(C)(C)N=C=O)c1
inactive: Potency [1] | Potency [2] | Potency [3] | Potency [4]

CCCCCCCCCCCCCCCCO
inactive: Potency [1] | Potency [2] | Potency [3] | Potency [4]

O=c1[nH]c(=O)c2cn[nH]c2[nH]1
inactive: Potency [1] | Potency [2] | Potency [3] | Potency [4]

Cc1c(C(=O)O)cccc1[N+](=O)[O-]
inactive: Potency [1] | Potency [2] | Potency [3] | Potency [4]

OCC#CCO
inactive: Potency [1] | Potency [2] | Potency [3] | Potency [4]

CCOC(=O)Cc1cccc2ccccc12
inactive: Potency [1] | Potency [2] | Potency [3] | Potency [4]

c1ccc(CNCCNCc2ccccc2)cc1
inactive: Potency [1] | Potency [2] | Potency [3] | Potency [4]

CC(C)N(C)C
inactive: Potency [1] | Potency [2] | Potency [3] | Potency [4]

CCCCCC[C@@H](O)C/C=C\CCCCCCCC(=O)O
inactive: Potency [1] | Potency [2] | Potency [3] | Potency [4]

CN1C(=O)N(C)C(O)C1O (stereo not given)
inactive: Potency [1] | Potency [2] | Potency [3] | Potency [4]

CC/C=C\CCOC(C)OCC (stereo not given)
inactive: Potency [1] | Potency [2] | Potency [3] | Potency [4]

Cc1ccccc1S(=O)(=O)O
inactive: Potency [1] | Potency [2] | Potency [3] | Potency [4]

CCOc1ccccc1OCC1CNCCO1 (stereo not given)
inactive: outcome [1] | outcome [2] | outcome [3] | outcome [4]

CCCOCCOCCO
inactive: Potency [1] | Potency [2] | Potency [3] | Potency [4]

CCC(C(=O)NC(=O)NC(C)=O)c1ccccc1 (stereo not given)
inactive: Potency [1] | Potency [2] | Potency [3] | Potency [4]

NS(=O)(=O)c1ccc(Cl)c(S(N)(=O)=O)c1
inactive: Potency [1] | Potency [2] | Potency [3] | Potency [4]

CSc1ccc(/C=C2/C(C)=C(CC(=O)O)c3cc(F)ccc32)cc1
inactive: Potency [1] | Potency [2] | Potency [3] | Potency [4]

CC(C)(C)CC(C)(C)c1ccc(O)c(-n2nc3ccccc3n2)c1
inactive: Potency [1] | Potency [2] | Potency [3] | Potency [4]

O=C(O[C@@H]1Cc2c(O)cc(O)cc2O[C@@H]1c1cc(O)c(O)c(O)c1)c1cc(O)c(O)c(O)c1
inactive: Potency [1] | Potency [2] | Potency [3] | Potency [4]

O=C(CO)[C@@H](O)[C@H](O)[C@H](O)CO
inactive: Potency [1] | Potency [2] | Potency [3] | Potency [4]

CCCOC(=O)c1ccccc1
inactive: Potency [1] | Potency [2] | Potency [3] | Potency [4]

CCCCCCCCCCCCCCCC(=O)O
inactive: Potency [1] | Potency [2] | Potency [3] | Potency [4]

Nc1ccccc1Nc1ccccc1
inactive: Potency [1] | Potency [2] | Potency [3] | Potency [4]

O=C1c2ccccc2C(=O)C1c1nc2ccccc2c(Br)c1O
inactive: Potency [1] | Potency [2] | Potency [3] | Potency [4]

CC/C(C)=N/O
inactive: Potency [1] | Potency [2] | Potency [3] | Potency [4]

OCCCCCCCCCCCCBr
inactive: Potency [1] | Potency [2] | Potency [3] | Potency [4]

CC(C)S
inactive: Potency [1] | Potency [2] | Potency [3] | Potency [4]

COC(C)(C)CCO
inactive: Potency [1] | Potency [2] | Potency [3] | Potency [4]

CCOC(=O)n1ccn(C)c1=S
inactive: Potency [1] | Potency [2] | Potency [3] | Potency [4]

Nc1ccc2c(c1)CN1C(=O)c3ccccc3C1=N2
inactive: activity, negative = inhibition [1] -3.06% [at 23.6 µM] | activity change, negative = inhibition [2] 1.39% [at 23.6 µM] | activity change, negative = inhibition [3] -15.4% [at 23.8 µM] | activity change, negative = inhibition [4] 6.82% [at 23.6 µM]

O=C(NCC1CN(c2ccc(N3CCOCC3=O)cc2)C(=O)O1)c1ccc(Cl)s1 (stereo not given)
inactive: Potency [1] | Potency [2] | Potency [3] | Potency [4]

CC(C)C/C=C(\C=O)c1ccccc1
inactive: Potency [1] | Potency [2] | Potency [3] | Potency [4]

O=C1CCC(=O)O1
inactive: Potency [1] | Potency [2] | Potency [3] | Potency [4]

C[C@]12C(=O)OC(=O)[C@H]1[C@H]1C=C[C@@H]2C1
inactive: Potency [1] | Potency [2] | Potency [3] | Potency [4]

N[C@@H](C(=O)N[C@@H]1C(=O)N2C(C(=O)O)=C(Cl)CS[C@H]12)c1ccccc1
inactive: activity, negative = inhibition [1] -0.844% [at 10.5 µM] | activity change, negative = inhibition [2] -0.554% [at 10.5 µM] | activity change, negative = inhibition [3] 7.33% [at 10.5 µM] | activity change, negative = inhibition [4] -5.46% [at 10.5 µM]

Cc1c(O)cccc1O
inactive: Potency [1] | Potency [2] | Potency [3] | Potency [4]

CCOC(=O)[C@H](CCc1ccccc1)N[C@@H](C)C(=O)N1Cc2ccccc2C[C@H]1C(=O)O
inactive: Potency [1] | Potency [2] | Potency [3] | Potency [4]

CN(C)CCCN(C)C
inactive: activity, negative = inhibition [1] 3.16% [at 10.5 µM] | activity change, negative = inhibition [2] 0.096% [at 10.5 µM] | activity change, negative = inhibition [3] 0.828% [at 10.5 µM] | activity change, negative = inhibition [4] 0.146% [at 10.5 µM]

CCCCCCCCCCCCSC#N
inactive: Potency [1] | Potency [2] | Potency [3] | Potency [4]

CCOc1cc([N+](=O)[O-])c(OCC)cc1N1CCOCC1
inactive: Potency [1] | Potency [2] | Potency [3] | Potency [4]

O=c1cc[nH]c(=S)[nH]1
inactive: Potency [1] | Potency [2] | Potency [3] | Potency [4]

CCCC[C@H]1CN(CC2CCOCC2)C(=O)OC12CCN(C1(C)CCN(C(=O)c3c(C)ncnc3C)CC1)CC2
inactive: Potency [1] | Potency [2] | Potency [3] | Potency [4]

CN1CCCN(C(c2ccccc2)c2ccc(Cl)cc2)CC1 (stereo not given)
inactive: Potency [1] | Potency [2] | Potency [3] | Potency [4]

CN=C(NC#N)NCCSCc1nc[nH]c1C
inactive: Potency [1] | Potency [2] | Potency [3] | Potency [4]

OC[C@H]1O[C@@](CO)(O[C@H]2O[C@H](CO)[C@@H](O)[C@H](O)[C@H]2O)[C@@H](O)[C@@H]1O
inactive: Potency [1] | Potency [2] | Potency [3] | Potency [4]

CCc1oc2ccccc2c1C(=O)c1cc(Br)c(O)c(Br)c1
inactive: Potency [1] | Potency [2] | Potency [3] | Potency [4]

Nc1cc(S(=O)(=O)O)ccc1O
inactive: Potency [1] | Potency [2] | Potency [3] | Potency [4]

C=CC(C)(O)CC/C=C(\C)CC (stereo not given)
inactive: Potency [1] | Potency [2] | Potency [3] | Potency [4]

CCC(=O)c1c(O)cc(O)cc1O
inactive: Potency [1] | Potency [2] | Potency [3] | Potency [4]

Cc1cc(O)c(C)c(C)c1O
inactive: Potency [1] | Potency [2] | Potency [3] | Potency [4]

C=CC(C)CCC=C(C)C (stereo not given)
inactive: Potency [1] | Potency [2] | Potency [3] | Potency [4]

COc1ccccc1O
inactive: Potency [1] | Potency [2] | Potency [3] | Potency [4]

CS(=O)(=O)c1ccc([C@@H](O)[C@@H](CO)NC(=O)C(Cl)Cl)cc1
inactive: Potency [1] | Potency [2] | Potency [3] | Potency [4]

CC(C)(c1ccccc1)c1ccc(Nc2ccc(C(C)(C)c3ccccc3)cc2)cc1
inactive: Potency [1] | Potency [2] | Potency [3] | Potency [4]

O=C(O)P(=O)(O)O
inactive: Potency [1] | Potency [2] | Potency [3] | Potency [4]

O=C1[C@H](CC[C@H](O)c2ccc(F)cc2)[C@@H](c2ccc(O)cc2)N1c1ccc(F)cc1
inactive: Potency [1] | Potency [2] | Potency [3] | Potency [4]

O=C(Oc1ccccc1)c1ccc2ccccc2c1O
inactive: Potency [1] | Potency [2] | Potency [3] | Potency [4]

C[C@@H](O)C(=O)O
inactive: Potency [1] | Potency [2] | Potency [3] | Potency [4]

O=C(O)CCCCC1CCSS1 (stereo not given)
inactive: Potency [1] | Potency [2] | Potency [3] | Potency [4]

CC1(C)OC[C@@H]2O[C@@]3(C(=O)O)OC(C)(C)O[C@H]3[C@@H]2O1
inactive: Potency [1] | Potency [2] | Potency [3] | Potency [4]
